Several values for one entry are separate records, joined by “and”; a condition that tells them apart may be missing. Identical values can stand only once.

The text below walks through data of ChEMBL document CHEMBL1961873, “Compounds: GSK PKIS; Assays: Nanosyn kinase panel” (2012).

RAC-beta serine/threonine-protein kinase (Homo sapiens), sequence (P31751 whole entry): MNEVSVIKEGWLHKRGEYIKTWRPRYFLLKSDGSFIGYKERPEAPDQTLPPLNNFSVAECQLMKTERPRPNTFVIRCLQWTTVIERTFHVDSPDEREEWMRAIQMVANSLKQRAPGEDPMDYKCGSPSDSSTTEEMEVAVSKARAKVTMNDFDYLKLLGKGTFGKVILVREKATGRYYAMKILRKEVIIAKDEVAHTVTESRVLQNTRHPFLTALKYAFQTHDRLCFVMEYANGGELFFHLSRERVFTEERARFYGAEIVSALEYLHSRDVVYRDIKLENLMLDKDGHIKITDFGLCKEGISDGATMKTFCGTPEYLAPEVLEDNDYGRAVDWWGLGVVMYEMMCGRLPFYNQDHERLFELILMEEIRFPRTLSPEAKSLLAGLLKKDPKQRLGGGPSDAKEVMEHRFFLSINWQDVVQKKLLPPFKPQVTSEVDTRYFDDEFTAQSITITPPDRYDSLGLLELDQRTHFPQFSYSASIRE

For the first assay, the target named is RAC-alpha serine/threonine-protein kinase (Homo sapiens) (UniProt P31749). Conditions: at 1 µM.
RAC-alpha serine/threonine-protein kinase (Homo sapiens), sequence (P31749 whole entry): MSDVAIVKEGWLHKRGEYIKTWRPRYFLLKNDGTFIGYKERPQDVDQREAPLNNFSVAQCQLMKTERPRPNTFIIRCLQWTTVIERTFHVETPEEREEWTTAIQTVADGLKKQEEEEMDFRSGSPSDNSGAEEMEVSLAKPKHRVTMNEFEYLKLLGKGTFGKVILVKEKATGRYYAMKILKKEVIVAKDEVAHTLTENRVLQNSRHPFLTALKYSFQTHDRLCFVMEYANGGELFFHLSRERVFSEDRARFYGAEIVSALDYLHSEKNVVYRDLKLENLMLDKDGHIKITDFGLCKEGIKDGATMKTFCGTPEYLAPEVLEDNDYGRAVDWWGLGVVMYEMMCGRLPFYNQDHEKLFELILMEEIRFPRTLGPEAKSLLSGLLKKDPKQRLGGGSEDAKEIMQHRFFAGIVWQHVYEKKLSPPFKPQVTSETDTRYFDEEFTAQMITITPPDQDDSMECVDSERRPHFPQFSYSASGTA
For `Nc1nonc1-c1nc2cnccc2n1C1CC1`, the inhibition is 8.06% and 5.34%.

Take `NS(=O)(=O)c1cccc(N/C=C2\C(=O)Nc3ccccc32)c1`: the inhibition stood at 0.97%.

As to `CC1=C(C(=O)Nc2ccc3[nH]ncc3c2)C(c2ccc(F)cc2)N=C(c2ccc(C(F)(F)F)nc2)N1` (configuration not stated), the inhibition worked out at 1.06%.

For the molecule `CNC(=O)c1cncc(/C=C/c2ccccc2C)c1`, the inhibition is 1.08%.

For the molecule `CN1CCC(C(=O)Nc2n[nH]c3nc(-c4ccc(O)cc4)c(Br)cc23)CC1`, the inhibition is -3.1% and -0.05%.

As for `Cc1cc(O)cc(C)c1/C=C/c1cncc(C(N)=O)c1`, the inhibition worked out at 1.41%.

Consider `CS(=O)(=O)Nc1ccc(-c2cc(-c3ccccc3)cc(C(N)=O)c2N)cc1`, for which the inhibition was -0.28%.

In the case of `CS(=O)(=O)CCNCc1ccc(-c2ccc3ncnc(Nc4ccc(OCc5ccccc5)cc4)c3c2)o1`, the inhibition came out at 0.62%.

Take `CCOc1ccc2c(-c3ccnc(Nc4cc(OC)cc(C(F)(F)F)c4)n3)cnn2n1`: the inhibition came to 0.45%.

Turning to `Cc1cc(O)cc(C)c1/C=C/c1cncc(C(=O)OC(C)(C)C)c1`, the inhibition came to 0.97%.

On to `O=C1Nc2ccccc2/C1=C1\CCc2cc(O)ccc21`, for which the inhibition stood at 1.37%.

For `CCS(=O)(=O)c1ccc(OC)c(Nc2ncc(-c3cccc(F)c3)o2)c1`, the inhibition is 0.05%.

For the molecule `COc1cccc(Nc2nccc(-c3cnn4ncccc34)n2)c1`, the inhibition amounted to 0.43%.

Consider `Nc1ncnc2occ(-c3ccc(NC(=O)Nc4cc(C(F)(F)F)ccc4F)cc3)c12`, for which the inhibition was 0.58% and -1.87%.

On to `O=C(Nc1n[nH]c2nnc(-c3cccnc3)cc12)C1CC1`, for which the inhibition was -0.67%.

Turning to `O=C(O[C@H]1CN[C@H](C#Cc2cc3ncnc(Nc4ccc5c(cnn5Cc5ccccc5)c4)c3s2)C1)N1CCOCC1`, the inhibition is -0.52%.

Take `COc1cc(N2CCN(C(C)C)CC2)ccc1Nc1nc(Nc2cccc3ncccc23)c2cc[nH]c2n1`: the inhibition was -0.94%.

For the molecule `CS(=O)(=O)CCNCc1ccoc1-c1ccc2ncnc(Nc3ccc(OCc4ccccc4)cc3)c2c1`, the inhibition came to 0.18%.

For `CCN1CCC(C(=O)Nc2n[nH]c3nnc(-c4cccc(F)c4F)cc23)CC1`, the inhibition is -1.03%.

Take `COc1ccc(-c2nn3ncccc3c2-c2ccnc(Nc3ccc(F)c(F)c3)n2)cc1`: the inhibition came out at 2.13%.

For `CCS(=O)(=O)c1ccc(OC)c(Nc2ncc(-c3cccc(C(C)=O)c3)o2)c1`, the inhibition came out at 0.26%.

Take `c1cnn2ncc(-c3ccnc(NCCCN4CCOCC4)n3)c2c1`: the inhibition was found to be 0.29%.

Regarding `CN(C)CCNC(=O)Nc1ccc(N(C)c2ccnc(Nc3ccc(CS(C)(=O)=O)cc3)n2)cc1`, the inhibition was found to be 0.77%.

With `CCn1c(-c2nonc2N)nc2cncc(C(=O)NCCNC)c21`, the inhibition turned out to be 17.7%.

With `COc1cc(N2CCN(C(C)C)CC2)ccc1Nc1nc(Nc2cccc(F)c2C(=O)O)c2cc[nH]c2n1`, the inhibition was 0.67%.

As for `COC(=O)Nc1nc2cc(Oc3ccc(NC(=O)Nc4ccccc4)cc3)ccc2[nH]1`, the inhibition came out at 0.28%.

Regarding `NC(=O)c1ccc2c(-c3ccnc(NCCCO)n3)c(-c3ccc(F)cc3)nn2c1`, the inhibition is -0.47%.

With `CS(=O)(=O)Nc1ccc(-c2ccc3c(NC(=O)C4CC4)n[nH]c3c2)cc1`, the inhibition was determined as 2.3%.

Turning to `COC(=O)Nc1nc2ccc(Oc3ccc(NC(=O)Nc4cc(C(F)(F)F)ccc4F)cc3)cc2s1`, the inhibition was -0.66%.

Consider `COc1ccccc1-c1cc(/C=C2\C(=O)Nc3ncc(Br)cc32)cc(Br)c1O`, for which the inhibition came out at 0.15%.

`Cc1nnc(-c2cccc(-c3ccc(C(=O)NCC4CC4)cc3)c2)o1`: the inhibition came out at 1.35%.

The next assay concerns the target RAC-beta serine/threonine-protein kinase (Homo sapiens) (UniProt P31751). The settings on record: at 0.1 µM.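 Note: reported figure is the mean percent inhibition of AKT2.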
For `Nc1nonc1-c1nc2cnccc2n1C1CC1`, the inhibition is 2.53% and -2.31%.

Turning to `NS(=O)(=O)c1cccc(N/C=C2\C(=O)Nc3ccccc32)c1`, the inhibition came out at 1.32%.

As for `CC1=C(C(=O)Nc2ccc3[nH]ncc3c2)C(c2ccc(F)cc2)N=C(c2ccc(C(F)(F)F)nc2)N1` (configuration not stated), the inhibition was determined as 1.39%.

With `CNC(=O)c1cncc(/C=C/c2ccccc2C)c1`, the inhibition is 2.41%.

In the case of `CN1CCC(C(=O)Nc2n[nH]c3nc(-c4ccc(O)cc4)c(Br)cc23)CC1`, the inhibition was -1.35% and 0.28%.

Consider `Cc1cc(O)cc(C)c1/C=C/c1cncc(C(N)=O)c1`, for which the inhibition turned out to be 1.8%.

Take `CS(=O)(=O)Nc1ccc(-c2cc(-c3ccccc3)cc(C(N)=O)c2N)cc1`: the inhibition worked out at 0.22%.

In the case of `CS(=O)(=O)CCNCc1ccc(-c2ccc3ncnc(Nc4ccc(OCc5ccccc5)cc4)c3c2)o1`, the inhibition was 0.5%.

`CCOc1ccc2c(-c3ccnc(Nc4cc(OC)cc(C(F)(F)F)c4)n3)cnn2n1`: the inhibition amounted to 0.01%.

Regarding `Cc1cc(O)cc(C)c1/C=C/c1cncc(C(=O)OC(C)(C)C)c1`, the inhibition worked out at 1.75%.

Turning to `O=C1Nc2ccccc2/C1=C1\CCc2cc(O)ccc21`, the inhibition came out at 1.86%.

`CCS(=O)(=O)c1ccc(OC)c(Nc2ncc(-c3cccc(F)c3)o2)c1`: the inhibition worked out at 0.44%.

As to `COc1cccc(Nc2nccc(-c3cnn4ncccc34)n2)c1`, the inhibition came to 1.17%.

For `Nc1ncnc2occ(-c3ccc(NC(=O)Nc4cc(C(F)(F)F)ccc4F)cc3)c12`, the inhibition is 1.35% and -1.97%.

`O=C(Nc1n[nH]c2nnc(-c3cccnc3)cc12)C1CC1`: the inhibition was -0.56%.

For the molecule `O=C(O[C@H]1CN[C@H](C#Cc2cc3ncnc(Nc4ccc5c(cnn5Cc5ccccc5)c4)c3s2)C1)N1CCOCC1`, the inhibition was -0.56%.

For the molecule `COc1cc(N2CCN(C(C)C)CC2)ccc1Nc1nc(Nc2cccc3ncccc23)c2cc[nH]c2n1`, the inhibition is -0.9%.

Turning to `CS(=O)(=O)CCNCc1ccoc1-c1ccc2ncnc(Nc3ccc(OCc4ccccc4)cc3)c2c1`, the inhibition was -0.24%.

Regarding `CCN1CCC(C(=O)Nc2n[nH]c3nnc(-c4cccc(F)c4F)cc23)CC1`, the inhibition is -1.1%.

With `COc1ccc(-c2nn3ncccc3c2-c2ccnc(Nc3ccc(F)c(F)c3)n2)cc1`, the inhibition turned out to be 1.56%.

With `CCS(=O)(=O)c1ccc(OC)c(Nc2ncc(-c3cccc(C(C)=O)c3)o2)c1`, the inhibition was 0.96%.

For the molecule `c1cnn2ncc(-c3ccnc(NCCCN4CCOCC4)n3)c2c1`, the inhibition turned out to be 1.29%.

Turning to `CN(C)CCNC(=O)Nc1ccc(N(C)c2ccnc(Nc3ccc(CS(C)(=O)=O)cc3)n2)cc1`, the inhibition worked out at 1.42%.

For `CCn1c(-c2nonc2N)nc2cncc(C(=O)NCCNC)c21`, the inhibition was 3.28%.

For `COc1cc(N2CCN(C(C)C)CC2)ccc1Nc1nc(Nc2cccc(F)c2C(=O)O)c2cc[nH]c2n1`, the inhibition amounted to 1.27%.

With `COC(=O)Nc1nc2cc(Oc3ccc(NC(=O)Nc4ccccc4)cc3)ccc2[nH]1`, the inhibition amounted to 1.44%.

Regarding `NC(=O)c1ccc2c(-c3ccnc(NCCCO)n3)c(-c3ccc(F)cc3)nn2c1`, the inhibition came out at 1.62%.

With `CS(=O)(=O)Nc1ccc(-c2ccc3c(NC(=O)C4CC4)n[nH]c3c2)cc1`, the inhibition was determined as 1.58%.

For the molecule `COC(=O)Nc1nc2ccc(Oc3ccc(NC(=O)Nc4cc(C(F)(F)F)ccc4F)cc3)cc2s1`, the inhibition is -0.14%.

Turning to `COc1ccccc1-c1cc(/C=C2\C(=O)Nc3ncc(Br)cc32)cc(Br)c1O`, the inhibition amounted to 1.96%.

With `Cc1nnc(-c2cccc(-c3ccc(C(=O)NCC4CC4)cc3)c2)o1`, the inhibition came out at 2.63%.

What is called inhibition is the change of the read-out against control, counted positive when it falls.
